From the supplement of paper PMC9262897, “Low-cost anti-mycobacterial drug discovery using engineered E. coli” (Nature Communications, 2022)
Counter-ions that a name gives are not always drawn. ± gives the standard deviation of the averaged measurements.

Key:
Assay in all cases: growth (OD600 after 10 h); higher = more growth (less inhibition)
[1] = system: E. coli TESEC Alr+ wild-type control; settings: compound 0.1 mM; raw OD600 reference: median of DMSO wells 0.241, cell-free background 0.041
Experimental: (§1)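 TESEC Mtb Alr E. coli, or the Alr+ wild-type control, in 384-well plates with Prestwick library compounds at 0.1 mM and 1% DMSO, across arabinose induction levels of 1E3 to 1E7 nM. Growth is read as OD600 after 10 h at 37 °C in triplicate biological replicates.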

E. coli TESEC Mtb Alr [2] = settings: compound 0.1 mM
Experimental: as §1

E. coli TESEC Mtb Asd = settings: compound 0.1 mM
Experimental: (§2)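 TESEC E. coli strains in which the native enzyme is deleted and replaced by arabinose-inducible Mtb Asd, DapB, CysH or TrpD, each grown in its selective medium. Strains were screened against the Prestwick library at 0.1 mM and 1% DMSO in 384-well format at low and high arabinose induction. Growth is read as OD600 after 10 h in triplicate.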

E. coli TESEC Mtb DapB = settings: compound 0.1 mM
Experimental: as §2

E. coli TESEC Mtb Alr [3] = settings: compound 0.1 mM; remark: listed apart in the source
Experimental: (§3)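 TESEC Mtb Alr E. coli (ΔaraC ΔtolC ΔentC Δalr ΔdadX, arabinose-inducible Mtb Alr) or the Alr+ wild-type control strain, grown in defined M9-fructose medium without D-alanine in 96-well plates with Prestwick library compounds at 0.1 mM and 1% DMSO. Low Alr induction is 0.1 µM arabinose and high induction is 10 mM arabinose.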

[4] = system: E. coli TESEC Alr+ wild-type control; settings: compound 0.1 mM; raw OD600 reference: median of DMSO wells 0.49, cell-free background 0.052
Experimental: as §3

[5] = arabinose 1000 nM, raw OD600 reference: median of DMSO wells 0.294, cell-free background 0.041
[6] = arabinose 10000 nM, raw OD600 reference: median of DMSO wells 0.264, cell-free background 0.041
[7] = arabinose 100000 nM, raw OD600 reference: median of DMSO wells 0.201, cell-free background 0.041
[8] = arabinose 1000000 nM, raw OD600 reference: median of DMSO wells 0.193, cell-free background 0.041
[9] = arabinose 10000000 nM, raw OD600 reference: median of DMSO wells 0.146, cell-free background 0.041
[10] = arabinose induction (level): High, raw OD600 reference: median of DMSO wells 0.331, cell-free background 0.041
[11] = arabinose induction (level): Low, raw OD600 reference: median of DMSO wells 0.417, cell-free background 0.041
[12] = arabinose induction (level): High, raw OD600 reference: median of DMSO wells […], cell-free background 0.041
[13] = arabinose induction (level): Low, raw OD600 reference: median of DMSO wells 0.227, cell-free background 0.041
[14] = arabinose 100 nM, raw OD600 reference: median of DMSO wells 0.413, cell-free background 0.052
[15] = arabinose 10000000 nM, raw OD600 reference: median of DMSO wells […], cell-free background 0.052

| SMILES | growth [1] | growth (E. coli TESEC Mtb Alr [2]; [5]) | growth (E. coli TESEC Mtb Alr [2]; [6]) | growth (E. coli TESEC Mtb Alr [2]; [7]) | growth (E. coli TESEC Mtb Alr [2]; [8]) | growth (E. coli TESEC Mtb Alr [2]; [9]) | growth (E. coli TESEC Mtb Asd; [10]) | growth (E. coli TESEC Mtb Asd; [11]) | growth (E. coli TESEC Mtb DapB; [12]) | growth (E. coli TESEC Mtb DapB; [13]) | growth (E. coli TESEC Mtb Alr [3]; [14]) | growth (E. coli TESEC Mtb Alr [3]; [15]) | growth [4] |
| --- | --- | --- | --- | --- | --- | --- | --- | --- | --- | --- | --- | --- | --- |
| CN(C)[C@@H]1C(=O)C(C(N)=O)=C(O)[C@@]2(O)C(=O)C3=C(O)c4c(O)ccc(Cl)c4[C@@](C)(O)[C@H]3C[C@@H]12 [Chlortetracycline hydrochloride] | 0.03933 ± 0.00031 | 0.0417 ± 0.0029 | 0.04 ± 0.00072 | 0.0444 ± 0.0038 | 0.0402 ± 0.0018 | 0.0405 ± 0.0011 | 0.0499 ± 0.0023 | 0.0479 ± 0.00061 | 0.0465 ± 0.0014 | 0.0507 ± 0.0031 | 0.0524 ± 0.00066 | 0.0506 ± 0.00035 | – |
| CCCC(C)C1(CC)C(=O)NC(=O)NC1=O (configuration not stated) [Pentobarbital] | 0.233 ± 0.0093 | 0.279 ± 0.016 | 0.255 ± 0.013 | 0.233 ± 0.019 | 0.203 ± 0.011 | 0.143 ± 0.0092 | 0.451 ± 0.018 | 0.399 ± 0.087 | – | – | 0.4 ± 0.018 | 0.369 ± 0.0053 | 0.432 ± 0.011 |
| COc1ccc(Cc2nccc3cc(OC)c(OC)cc23)cc1OC [Papaverine hydrochloride] | 0.153 ± 0.0032 | 0.199 ± 0.0045 | 0.215 ± 0.0047 | 0.141 ± 0.0019 | 0.087 ± 0.0015 | 0.133 ± 0.0021 | 0.133 ± 0.013 | 0.262 ± 0.035 | 0.148 ± 0.0024 | 0.161 ± 0.0073 | 0.397 ± 0.0098 | 0.22 ± 0.0059 | – |
| C[C@]12CC[C@@H](O)C[C@@H]1CC[C@@H]1[C@@H]2CC[C@]2(C)C(=O)CC[C@@H]12 [Androsterone] | 0.117 ± 0.0044 | 0.123 ± 0.002 | 0.212 ± 0.012 | 0.118 ± 0.0038 | 0.0932 ± 0.0027 | 0.0878 ± 0.0015 | 0.148 ± 0.026 | 0.324 ± 0.044 | – | – | 0.3429 ± 0.0014 | 0.0883 ± 0.011 | 0.291 ± 0.016 |
| c1ccc2c(c1)OCC(C1=NCCN1)O2 (configuration not stated) [Idazoxan hydrochloride] | 0.23 ± 0.013 | 0.281 ± 0.02 | 0.27 ± 0.0069 | 0.188 ± 0.0024 | 0.192 ± 0.0045 | 0.141 ± 0.0099 | 0.373 ± 0.039 | 0.379 ± 0.019 | – | – | 0.401 ± 0.014 | 0.315 ± 0.0098 | – |
| CC[C@@H](C(N)=O)N1CCCC1=O [Levetiracetam] | 0.247 ± 0.0084 | 0.304 ± 0.018 | 0.264 ± 0.0095 | 0.205 ± 0.0055 | 0.183 ± 0.0062 | 0.168 ± 0.0049 | 0.256 ± 0.074 | 0.313 ± 0.057 | – | – | 0.409 ± 0.0085 | 0.364 ± 0.028 | – |
| C[C@]12CC[C@@H]3c4ccc(OC(=O)N(CCCl)CCCl)cc4CC[C@H]3[C@@H]1CC[C@@H]2O [Estramustine] | 0.248 ± 0.0012 | 0.306 ± 0.011 | 0.284 ± 0.01 | 0.212 ± 0.011 | 0.147 ± 0.009 | 0.1686 ± 0.00066 | 0.207 ± 0.025 | 0.189 ± 0.049 | – | – | 0.396 ± 0.014 | 0.31 ± 0.0085 | 0.399 ± 0.008 |
| C[C@]12N[C@H](Cc3ccccc31)c1ccccc12 [Dizocilpine maleate] | 0.2374 ± 0.0019 | 0.286 ± 0.009 | 0.273 ± 0.0096 | 0.158 ± 0.014 | 0.123 ± 0.0042 | 0.134 ± 0.0024 | 0.179 ± 0.014 | 0.415 ± 0.059 | – | – | 0.4169 ± 0.0029 | 0.304 ± 0.01 | – |
| C[N+](C)(C)CCCCCCCCCC[N+](C)(C)C [Decamethonium bromide] | 0.246 ± 0.0085 | 0.286 ± 0.015 | 0.2525 ± 0.0016 | 0.214 ± 0.022 | 0.208 ± 0.003 | 0.13 ± 0.0017 | 0.369 ± 0.032 | 0.444 ± 0.043 | – | – | 0.39 ± 0.017 | 0.376 ± 0.022 | – |
| C=CC[C@]1(O)CC[C@H]2[C@@H]3CCC4=CC(=O)CCC4=C3C=C[C@@]21C [Altrenogest] | 0.132 ± 0.0045 | 0.16 ± 0.0073 | 0.167 ± 0.0079 | 0.144 ± 0.0049 | 0.0767 ± 0.0035 | 0.118 ± 0.005 | 0.148 ± 0.027 | 0.126 ± 0.021 | – | – | 0.376 ± 0.0056 | 0.134 ± 0.011 | – |
| O=[N+]([O-])O[C@H]1CO[C@H]2[C@@H]1OC[C@H]2O[N+](=O)[O-] [Isosorbide dinitrate] | 0.243 ± 0.013 | 0.32 ± 0.014 | 0.263 ± 0.0089 | 0.217 ± 0.025 | 0.185 ± 0.0031 | 0.159 ± 0.0026 | 0.476 ± 0.013 | 0.419 ± 0.07 | – | – | 0.4084 ± 0.0022 | 0.343 ± 0.014 | 0.474 ± 0.092 |
| C=C(C)[C@@H]1[C@H]2OC(=O)[C@@H]1[C@]1(O)C[C@H]3O[C@]34C(=O)O[C@H]2[C@]14C [Picrotoxinin] | 0.253 ± 0.0051 | 0.314 ± 0.023 | 0.2631 ± 0.002 | 0.215 ± 0.023 | 0.186 ± 0.0029 | 0.138 ± 0.0029 | 0.343 ± 0.016 | 0.461 ± 0.003 | – | – | 0.401 ± 0.011 | 0.351 ± 0.0093 | – |
| C[C@]12CC[C@H]3[C@@H](CCC4=CC(=O)CC[C@@H]43)[C@@H]1CC[C@@H]2O [Nandrolone] | 0.154 ± 0.0082 | 0.201 ± 0.014 | 0.226 ± 0.012 | 0.118 ± 0.0031 | 0.0814 ± 0.0003 | 0.115 ± 0.0021 | 0.106 ± 0.0027 | 0.267 ± 0.1 | – | – | 0.408 ± 0.0099 | 0.211 ± 0.0078 | 0.423 ± 0.015 |
| CCNCC(O)c1cccc(O)c1 (configuration not stated) [Etilefrine hydrochloride] | 0.247 ± 0.0026 | 0.3085 ± 0.0027 | 0.261 ± 0.012 | 0.188 ± 0.018 | 0.193 ± 0.0032 | 0.134 ± 0.0026 | 0.211 ± 0.025 | 0.367 ± 0.035 | – | – | 0.409 ± 0.015 | 0.345 ± 0.023 | – |
| O=c1[nH]c2ccccc2n1C1CCN(CCCC(c2ccc(F)cc2)c2ccc(F)cc2)CC1 [Pimozide] | 0.164 ± 0.013 | 0.243 ± 0.0073 | 0.2629 ± 0.0026 | 0.226 ± 0.045 | 0.106 ± 0.0046 | 0.142 ± 0.004 | 0.209 ± 0.024 | 0.396 ± 0.015 | – | – | 0.417 ± 0.0074 | 0.307 ± 0.034 | 0.52 ± 0.043 |
| C[C@]12C/C(=C/O)C(=O)C[C@@H]1CC[C@@H]1[C@@H]2CC[C@@]2(C)[C@H]1CC[C@]2(C)O [Oxymetholone] | 0.162 ± 0.002 | 0.293 ± 0.0078 | 0.241 ± 0.025 | 0.244 ± 0.014 | 0.101 ± 0.0039 | 0.177 ± 0.0058 | 0.124 ± 0.0085 | 0.226 ± 0.043 | – | – | 0.379 ± 0.019 | 0.252 ± 0.004 | – |
| CC1C=CC=CCCC=CC=CC=CC=CC(OC2OC(C)C(O)C(N)C2O)CC2OC(O)(CC(O)C(O)CCC(O)CC(O)CC(O)CC(=O)OC(C)C(C)C1O)CC(O)C2C(=O)O (configuration not stated) [Nystatine] | 0.297 ± 0.0097 | 0.307 ± 0.025 | 0.2338 ± 0.0013 | 0.345 ± 0.014 | 0.1538 ± 0.0011 | 0.188 ± 0.0066 | 0.23 ± 0.021 | 0.256 ± 0.023 | – | – | 0.431 ± 0.0073 | 0.345 ± 0.016 | – |
| CN1[C@@H]2CC[C@H]1C[C@@H](OC(=O)[C@H](CO)c1ccccc1)C2 [Hyoscyamine (L)] | 0.243 ± 0.0078 | 0.293 ± 0.024 | 0.272 ± 0.0055 | 0.23 ± 0.011 | 0.176 ± 0.005 | 0.158 ± 0.011 | 0.317 ± 0.073 | 0.377 ± 0.074 | 0.191 ± 0.014 | 0.29 ± 0.023 | 0.415 ± 0.02 | 0.34 ± 0.02 | – |
| CC(=O)O[C@H]1CC[C@@]2(C)C(=CC[C@@H]3[C@@H]2CC[C@]2(C)C(=O)CC[C@@H]32)C1 [Dehydroisoandosterone 3-acetate] | 0.198 ± 0.065 | 0.239 ± 0.019 | 0.253 ± 0.01 | 0.144 ± 0.0063 | 0.106 ± 0.015 | 0.134 ± 0.0039 | 0.315 ± 0.044 | 0.391 ± 0.0042 | – | – | 0.376 ± 0.012 | 0.0699 ± 0.0044 | – |
